The source of these data is PubChem BioAssay (Tox21).

SMILES strings stand for the structures. Results filed as inconclusive are left out. A call without a number means that no potency is given here. Activity calls are given as the source filed them. Calls come from the whole dose curve.
Note: nearly all actives have a fitted effect of over 35% in size.
Potency is the fitted concentration of half-maximal effect.

Chain of Gonadotropin-releasing hormone receptor (Homo sapiens) (P30968 whole entry, looked up): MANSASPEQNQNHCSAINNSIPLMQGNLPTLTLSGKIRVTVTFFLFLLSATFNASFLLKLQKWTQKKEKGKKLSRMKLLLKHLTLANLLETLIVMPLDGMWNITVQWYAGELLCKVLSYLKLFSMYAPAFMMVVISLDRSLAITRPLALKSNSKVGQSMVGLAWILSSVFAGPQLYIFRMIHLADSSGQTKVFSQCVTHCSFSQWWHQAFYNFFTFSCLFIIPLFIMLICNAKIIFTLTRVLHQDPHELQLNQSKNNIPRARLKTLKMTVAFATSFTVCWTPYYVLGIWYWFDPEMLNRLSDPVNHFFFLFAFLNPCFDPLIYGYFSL

Test system in one experiment: not listed separately
The experiment is described as follows: Nuclear factor erythroid 2-related factor 2/antioxidant responsive element (Nrf2/ARE) small molecule agonists: luciferase reporter gene qHTS assay in human keratinocytes (AID 1919969). Particulars: KeratinoSens HaCaT ARE-luciferase, luminescence, 24 h; series mostly up to 92.4 µM.
Regarding `N#Cc1sc2c(=O)c3ccccc3c(=O)c=2sc1C#N`, the Potency is 2.17 µM (active).
Still for that read-out and setting: in the case of `C=CC(=O)OCC` it was “inactive”; in that of `Cc1c(Cl)c(=O)oc2cc(OP(=O)(OCCCl)OCCCl)ccc12`, “inactive”; in that of `O=C(CBr)Nc1ccc(Cl)cc1C(=O)c1ccccc1F`, “inactive”.
Same read-out and setting: to `CC1=NNC(=O)N(/N=C/c2cccnc2)C1` belongs “inactive”; to `[O-][Cl+3]([O-])([O-])O`, “inactive”; to `CCn1cc[n+](C)c1` (tested in a mixture with another compound), “inactive”.
For `CCOC(=O)C(Cl)Cc1cc(-n2nc(C)n(C(F)F)c2=O)c(F)cc1Cl` (stereo not given), the Potency result was “inactive”.
Same read-out and setting: in the case of `COc1ccc(C(=O)c2c(C)n(CCN3CCOCC3)c3ccccc23)cc1` it was “inactive”.
Turning to `CSC(C)(C)/C=N/O`, the Potency result is “inactive”.
With `C=CCC1(C(C)CC)C(=O)NC(=O)NC1=O` (stereo not given), the Potency entry is “inactive”.
The same measure, in the same setting: to `CCOP(=O)(SC(C)CC)N1CCSC1=O` (stereo not given) belongs “inactive”; to `CCOP(=S)(OCC)Oc1cc(-c2ccccc2)on1`, “inactive”.
Consider `CCNP(=S)(OC)O/C(C)=C/C(=O)OC(C)C` (stereo not given), for which the Potency result is “inactive”.
For the compound `COP(=O)(OC)O/C(C)=C/C(=O)N(C)C`, the Potency entry is “inactive”.
On the same count and under the same terms, to `CCOC(=O)CCN(SN(C)C(=O)Oc1cccc2c1OC(C)(C)C2)C(C)C` belongs 61.1 µM (active).
On the same count and under the same terms, to `CN1C2CCC(C)(C)C1CC(OC(=O)C(O)(c1cccs1)c1cccs1)C2` (stereo not given) belongs “inactive”; to `O=C1OC(=O)C2C1C1(Cl)C(Cl)=C(Cl)C2(Cl)C1(Cl)Cl` (stereo not given), “inactive”.
In the case of `C[C@H](CN1CCOCC1)C(C(=O)N1CCCC1)(c1ccccc1)c1ccccc1`, the Potency entry is “inactive”.
On the same count and under the same terms, in the case of `NNCc1ccccc1` it was “inactive”.
With `ClC(Br)Br`, the Potency entry is “inactive”.
The same measure, in the same setting: to `C#CC(C)(C)O` belongs “inactive”.
Turning to `CCN1CCC2(CC1)COc1cc3c(cc12)N(C(=O)c1ccc(-c2ccc(-c4nnc(C)o4)cc2C)cc1)CC3`, the Potency result was “inactive”.
Turning to `CNC(=O)O/N=C(\C)C(C)S(C)(=O)=O` (stereo not given), the Potency is 708 µM (active).
Same read-out and setting: in the case of `CCOC(=O)c1cn2nc(OP(=S)(OCC)OCC)cc2nc1C` it was “inactive”.
As for `CC(C)(c1ccc(O)c(-c2ccccc2)c1)c1ccc(O)c(-c2ccccc2)c1`, the Potency result is “inactive”.
Same read-out and setting: in the case of `CCC1(c2ccccc2)C(=O)N(COC)C(=O)N(COC)C1=O` it was “inactive”.
As to `CCS(=O)(=O)CCSP(=O)(OC)OC`, the Potency was 61.1 µM (active).
With `c1cc[n+]2c(c1)-c1cccc[n+]1CC2`, the Potency entry is “inactive”.
Same read-out and setting: in the case of `O=C(Nc1ccccc1-c1ccc(Cl)cc1)c1cccnc1Cl` it was 68.6 µM (active).
On the same count and under the same terms, in the case of `O=C(NC(O)C(Cl)(Cl)Cl)NC(O)C(Cl)(Cl)Cl` (stereo not given) it was “inactive”; in that of `CNC(=O)Oc1cccc(N=CN(C)C)c1`, “inactive”.
On the same count and under the same terms, to `ClCc1ccccc1Cl` belongs “inactive”; to `CCOP(=S)(OCC)Oc1nc(Cl)n(C(C)C)n1`, “inactive”; to `CCOP(=S)(OCC)Oc1ccc(Cl)cc1Cl`, “inactive”.
Consider `CC(C)O.CC(C)O.OCCN(CCO)CCO.OCCN(CCO)CCO.[Ti]`, for which the Potency entry is “inactive”.
For the compound `CN(C)S(=O)(=O)N(SC(F)(Cl)Cl)c1ccccc1`, the Potency was 4.86 µM (active).
Same read-out and setting: in the case of `CNC(=O)O/N=C(/CSC)C(C)(C)C` it was “inactive”; in that of `C/C=C/C=O`, 58.4 µM (active); in that of `CNC(=O)Oc1ccccc1C(C)C`, “inactive”.

A further experiment addresses Gonadotropin-releasing hormone receptor (Homo sapiens) (UniProt P30968). The experiment is described as follows: Human gonadotropin-releasing hormone receptor (GnRHR) small molecule agonists, calcium flux assay in GnRHR-HEK293 cells (AID 1920063). The settings on record: calcium flux fluorescence, agonist mode; series mostly up to 57.6 µM. The essentials:
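Calcium-dye fluorescence, Ex/Em=480/540, recorded every 1 sec over 3 min after compound addition to GnRHR-HEK293 cells. Cells had been seeded 18 hours earlier and dye-loaded for 1 hour at 37 C. Fifteen concentrations, triplicates.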
In general terms: A change in cytosolic calcium serves as a functional read-out for many receptors and channels.
On to `N#Cc1sc2c(=O)c3ccccc3c(=O)c=2sc1C#N`, for which the Potency result is “inactive”.
On the same count and under the same terms, to `C=CC(=O)OCC` belongs “inactive”.
As to `Cc1c(Cl)c(=O)oc2cc(OP(=O)(OCCCl)OCCCl)ccc12`, the Potency entry is “inactive”.
On the same count and under the same terms, to `O=C(CBr)Nc1ccc(Cl)cc1C(=O)c1ccccc1F` belongs “inactive”; to `CC1=NNC(=O)N(/N=C/c2cccnc2)C1`, “inactive”; to `[O-][Cl+3]([O-])([O-])O`, “inactive”.
On to `CCn1cc[n+](C)c1` (tested in a mixture with another compound), for which the Potency entry was “inactive”.
For the compound `CCOC(=O)C(Cl)Cc1cc(-n2nc(C)n(C(F)F)c2=O)c(F)cc1Cl` (stereo not given), the Potency entry was “inactive”.
With `COc1ccc(C(=O)c2c(C)n(CCN3CCOCC3)c3ccccc23)cc1`, the Potency entry was “inactive”.
On to `CSC(C)(C)/C=N/O`, for which the Potency result is “inactive”.
Same read-out and setting: in the case of `C=CCC1(C(C)CC)C(=O)NC(=O)NC1=O` (stereo not given) it was “inactive”; in that of `CCOP(=O)(SC(C)CC)N1CCSC1=O` (stereo not given), “inactive”.
Turning to `CCOP(=S)(OCC)Oc1cc(-c2ccccc2)on1`, the Potency result was “inactive”.
Still for that read-out and setting: to `CCNP(=S)(OC)O/C(C)=C/C(=O)OC(C)C` (stereo not given) belongs “inactive”.
Regarding `COP(=O)(OC)O/C(C)=C/C(=O)N(C)C`, the Potency result is “inactive”.
With `CCOC(=O)CCN(SN(C)C(=O)Oc1cccc2c1OC(C)(C)C2)C(C)C`, the Potency entry is “inactive”.
Consider `CN1C2CCC(C)(C)C1CC(OC(=O)C(O)(c1cccs1)c1cccs1)C2` (stereo not given), for which the Potency entry is “inactive”.
On to `O=C1OC(=O)C2C1C1(Cl)C(Cl)=C(Cl)C2(Cl)C1(Cl)Cl` (stereo not given), for which the Potency entry is “inactive”.
On the same count and under the same terms, to `C[C@H](CN1CCOCC1)C(C(=O)N1CCCC1)(c1ccccc1)c1ccccc1` belongs “inactive”; to `NNCc1ccccc1`, “inactive”; to `ClC(Br)Br`, “inactive”.
For `C#CC(C)(C)O`, the Potency entry was “inactive”.
On to `CCN1CCC2(CC1)COc1cc3c(cc12)N(C(=O)c1ccc(-c2ccc(-c4nnc(C)o4)cc2C)cc1)CC3`, for which the Potency entry is “inactive”.
On to `CNC(=O)O/N=C(\C)C(C)S(C)(=O)=O` (stereo not given), for which the Potency result was “inactive”.
Regarding `CCOC(=O)c1cn2nc(OP(=S)(OCC)OCC)cc2nc1C`, the Potency entry is “inactive”.
Still for that read-out and setting: in the case of `CC(C)(c1ccc(O)c(-c2ccccc2)c1)c1ccc(O)c(-c2ccccc2)c1` it was “inactive”.
The same measure, in the same setting: to `CCC1(c2ccccc2)C(=O)N(COC)C(=O)N(COC)C1=O` belongs “inactive”; to `CCS(=O)(=O)CCSP(=O)(OC)OC`, “inactive”; to `c1cc[n+]2c(c1)-c1cccc[n+]1CC2`, “inactive”.
Same read-out and setting: in the case of `O=C(Nc1ccccc1-c1ccc(Cl)cc1)c1cccnc1Cl` it was “inactive”; in that of `O=C(NC(O)C(Cl)(Cl)Cl)NC(O)C(Cl)(Cl)Cl` (stereo not given), “inactive”; in that of `CNC(=O)Oc1cccc(N=CN(C)C)c1`, “inactive”.
Regarding `ClCc1ccccc1Cl`, the Potency entry was “inactive”.
Regarding `CCOP(=S)(OCC)Oc1nc(Cl)n(C(C)C)n1`, the Potency entry was “inactive”.
Same read-out and setting: to `CCOP(=S)(OCC)Oc1ccc(Cl)cc1Cl` belongs “inactive”; to `CC(C)O.CC(C)O.OCCN(CCO)CCO.OCCN(CCO)CCO.[Ti]`, “inactive”; to `CN(C)S(=O)(=O)N(SC(F)(Cl)Cl)c1ccccc1`, 38.9 µM (active).
On the same count and under the same terms, to `CNC(=O)O/N=C(/CSC)C(C)(C)C` belongs “inactive”; to `C/C=C/C=O`, “inactive”.
Same read-out and setting: in the case of `CNC(=O)Oc1ccccc1C(C)C` it was “inactive”.
